The panel holds about 83,000 compounds, 20% with a hit somewhere; the sample as a whole holds those more often.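 96-well plates, one dose, 48 hours. Percent growth reported; active if below 10.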 Calls of active or inactive are those of the source.
tested on: RPMI-8226 leukemia; experiment: NCI-60 one-dose screen, 48 h (100 = growth as untreated, 0 = no growth, -100 = all killed); conditions: 10 µM unless noted

SMILES | growth
NN1C(=O)CSC1=S | 102% (inactive)
CC12O[C@H](C[C@@H](OC(=O)CCC(=O)O)[C@H]1O)n1c3ccccc3c3c4c(c5c6ccccc6n2c5c31)C(=O)NC4=O | 58.7% (inactive)
C=C1[C@@H](O)C[C@H]2C(C)(C)C[C@H](Cl)C[C@]2(C)[C@H]1C[C@H](O)[C@H]1CC(=O)NC1=O | -0.0704% (active)
COC(=O)[C@H](Cc1ccccc1)NC(=O)[C@@H](OC)[C@@H]1Cc2cc3cc(OC4CC(OC5CC(O)C(O)C(C)O5)C(O)C(C)O4)c(C)c(O)c3c(O)c2C(=O)[C@H]1OC1CC(OC2CC(OC3CC(C)(O)C(O)C(C)O3)C(O)C(C)O2)C(O)C(C)O1 (stereo not given in full) | -16.5% (active)
CCOC(=O)C1=C(C)N=C2Sc3cccc(OC)c3N2[C@H]1c1ccccn1 | 106% (inactive)
CNC(=O)c1cc(Oc2cccc3nc(Nc4ccc(Oc5ccccc5)cc4)ccc23)ccn1 | 47.9% (inactive)
COc1ccc(-c2nc(N)ncc2Oc2ccccc2OC)c(O)c1 | 25.7% (inactive)
CSc1nc2ncncc2[nH]1 | 201% (inactive)
Nc1c2c(c(O)c3c1=C(CO)C=N3)=NCCS2=O (stereo not given) | 20.7% (inactive)
CC(C)=CCc1cc2c(cc1O)C1=C(C(=O)C3=C(NCCS3(=O)=O)C1=O)C(C=C(C)C)O2 (stereo not given) | 43.3% (inactive)
CC/C=C\C[C@H]1C/C=C2/C(=O)C=C[C@@H]2C/C=C\CCCC(=O)O1 | -19.1% (active)

tested on: OVCAR-8 ovarian; experiment: as above; conditions: 10 µM unless noted

SMILES | growth
CO/C=C/C(=O)c1cc2cnc3c(=N)cc(NC(=O)C(C)C)c([nH]1)c23 | 0.655% (active)
Cc1cc2c(-c3nc4ccccn4c3Nc3cccc4ccccc34)c(O)c(O)cc2c(O)c1-c1c(C)cc2c(-c3nc4ccccn4c3Nc3cccc4ccccc34)c(O)c(O)cc2c1O | 39.8% (inactive)
Cc1cc(N2CCOCC2)nc(N(CCNc2ccnc3cc(Cl)ccc23)Cc2cccs2)n1 | 8.53% (active)
CCCCCCCC(=O)SCC/C=C/[C@@H]1CC(=O)NCc2cc(ccn2)C2=N[C@@](C)(CS2)C(=O)N[C@@H](C(C)C)C(=O)O1 | 6.26% (active)
Cc1sc2c(c1C)c(=O)nc1c(-c3nc4ccccc4s3)n[nH]n12 | 97.9% (inactive)
CC(C)(C)CC(C)(C)Nc1c(-c2c(O)c3ccccc3oc2=O)nc2c(Cl)cc(C(F)(F)F)cn12 | 102% (inactive)
CCOc1cccc(/C=N/NC(=O)c2ccccc2Nc2ccnc(C(F)(F)F)c2)c1O | 20.7% (inactive)
Cc1cc2c(-c3nc4ccccn4c3NC3CCCCC3)c(O)c(O)cc2c(O)c1-c1c(C)cc2c(-c3nc4ccccn4c3NC3CCCCC3)c(O)c(O)cc2c1O | 34.4% (inactive)
C=CCC(=O)N[C@H](/C=C/C(=O)O)Cc1ccc(-c2cc(Cl)cc(Cl)c2)cc1 | 92.7% (inactive)
CN1CCN(c2nc(NCCNc3ccnc4cc(Cl)ccc34)c3ccccc3n2)CC1 | 12.4% (inactive)
C[C@@H](C[C@H](CCO)c1cc(C(F)(F)F)cc(C(F)(F)F)c1)c1ccc2ccccc2c1 | 102% (inactive)
C=C1C(=O)O[C@H]2[C@H]1CC/C(Cn1cc(-c3cc(C)c(C)cc3C)nn1)=C\CC[C@@]1(C)O[C@@H]21 | -55.9% (active)
COc1ccc2c(CCCc3ccc(Cl)cc3Cl)c3[n+](cc2c1OC)CCc1cc2c(cc1-3)OCO2 | 0.597% (active)
CCN1CCN(c2cc(C)nc(N(CCCNc3ccnc4cc(Cl)ccc34)Cc3ccc4c(c3)OCO4)n2)CC1 | 9.03% (active)
O=C1CC(c2ccc(Cl)cc2)c2ncn(-c3cccc(Cl)c3)c2N1 (stereo not given) | 56.5% (inactive)
Cc1ccccc1Nc1nc2nonc2nc1Nc1cccc(C)c1C | 54.3% (inactive)
Fc1ccc(NCc2cn(-c3ccccc3)nc2-c2ccc(OCc3ccccc3)cc2)cc1Cl | 105% (inactive)
CCCCCCCC(=O)SCC/C=C/[C@@H]1CC(=O)NCc2cccc(n2)C2=N[C@@](C)(CS2)C(=O)N[C@@H](C(C)C)C(=O)O1 | 7.64% (active)
COC(=O)C1CCc2sc3ncnc(Nc4cn[nH]c4C(=O)Nc4ccc(CN5CCN(C)CC5)cc4)c3c21 (stereo not given) | 16.6% (inactive)
C=CC(=O)N(C)[C@H]1C[C@H]2OC(C)(C1OC)n1c3ccccc3c3c4c(c5c6ccccc6n2c5c31)C(=O)NC4 (stereo not given in full) | 3.41% (active)

SMILES | growth
Cc1cc(N(CCNc2ccnc3cc(Cl)ccc23)Cc2ccc3c(c2)OCO3)nc(N2CCN(C)CC2)n1 | 20.3% (inactive)
CN1CCN(CCCOc2cccc3nc(Nc4ccc(Cl)c(C(F)(F)F)c4)ccc23)CC1 | 13.9% (inactive)
Nc1c2c(c(O)c3c1=C(CO)C=N3)=NCCS2 | -46.4% (active)
Cc1cc(O)c2c(c1)C1OC(=O)CCCCCN1C1=C2C(=O)c2cccc(OC3CC(O)C(O)C(C)O3)c2C1=O (stereo not given) | 52.9% (inactive)
CC1(C=O)NC(=O)NC1=O (stereo not given) | 94.9% (inactive)
COc1ccc(Nc2ncccc2NC(=O)c2cn(Cc3cccc(Oc4ccccc4)c3)nn2)cc1 | 87.5% (inactive)
OCCNC(=S)Nc1ccc(-c2nc(N3C[C@H]4CC[C@@H](C3)O4)c3cccn3n2)cc1 | -7.06% (active)
O=C(c1ccccc1)C(c1ccccc1)N1CCOCC1 (stereo not given) | 105% (inactive)
NN1C(=O)CSC1=S | 111% (inactive)
CC12O[C@H](C[C@@H](OC(=O)CCC(=O)O)[C@H]1O)n1c3ccccc3c3c4c(c5c6ccccc6n2c5c31)C(=O)NC4=O | 37.7% (inactive)
C=C1[C@@H](O)C[C@H]2C(C)(C)C[C@H](Cl)C[C@]2(C)[C@H]1C[C@H](O)[C@H]1CC(=O)NC1=O | -18% (active)
COC(=O)[C@H](Cc1ccccc1)NC(=O)[C@@H](OC)[C@@H]1Cc2cc3cc(OC4CC(OC5CC(O)C(O)C(C)O5)C(O)C(C)O4)c(C)c(O)c3c(O)c2C(=O)[C@H]1OC1CC(OC2CC(OC3CC(C)(O)C(O)C(C)O3)C(O)C(C)O2)C(O)C(C)O1 (stereo not given in full) | 7.42% (active)
CCOC(=O)C1=C(C)N=C2Sc3cccc(OC)c3N2[C@H]1c1ccccn1 | 97% (inactive)
CNC(=O)c1cc(Oc2cccc3nc(Nc4ccc(Oc5ccccc5)cc4)ccc23)ccn1 | 75.8% (inactive)
COc1ccc(-c2nc(N)ncc2Oc2ccccc2OC)c(O)c1 | 35.6% (inactive)
CSc1nc2ncncc2[nH]1 | 104% (inactive)
Nc1c2c(c(O)c3c1=C(CO)C=N3)=NCCS2=O (stereo not given) | -18.8% (active)
CC(C)=CCc1cc2c(cc1O)C1=C(C(=O)C3=C(NCCS3(=O)=O)C1=O)C(C=C(C)C)O2 (stereo not given) | 13.4% (inactive)
CC/C=C\C[C@H]1C/C=C2/C(=O)C=C[C@@H]2C/C=C\CCCC(=O)O1 | 10% (active)

— PubChem BioAssay (NCI)
